Among all 52,000 compounds or so, about 4,300 (8.3%) were called active. For the sample, actives were picked, then their nearest neighbours and some compounds at random. A number with no mark means an inactive call. Rule as the data show it: active = survival mostly below about 52% (no sharp cut-off); inactive = mostly above about 56%.
The compounds below were run on DeltatarO mutant (assay: S. aureus survival, RN4220 and DeltatarO strains – OD600, teichoic acid synthesis inhibitors, primary screen (AID 463173)). Details: S. aureus RN4220 wild type/DeltatarO growth, OD600, 18 h, active compounds read low, screened at 18.75 µg/mL (by protocol).

SMILES	survival
COc1cc2cc(CN(Cc3ccc4c(c3)OCO4)C(=O)NCc3ccccc3)c(=O)[nH]c2cc1OC	102%
N#C/C(=C/c1cccs1)C(N)=S	99%
COc1ccc(C)cc1NC(=O)N1CC(C)Sc2ccccc21 (configuration not stated)	55%
CC1(C)CC(=O)C2=C(C1)NC1=C(C(=O)CC(C)(C)C1)C2c1ccc2c(c1)OCO2	96%
CCCCNCc1cccn1-c1sc2c(c1C#N)CCCC2	109%
CC1=C(C(=O)N2CCN(c3ccc(Cl)cc3)CC2)C2(CCC(C)CC2)OC1=O (configuration not stated)	121%
CCCCc1nn2c(=O)cc(COC(=O)c3cccc(Cl)c3)nc2s1	67%
Fc1ccc2c(c1)NC(c1ccncc1)=NC(c1cccs1)=N2	30% (active)
COc1ccc(-c2nc3ccc(NS(=O)(=O)c4ccc(C)cc4)cc3o2)cc1	45%
O=C(CSc1nccn1Cc1ccc(F)cc1)NCc1ccc(F)cc1	71%
Cc1ccc(-c2nnc(Nc3ccc(C(N)=O)cc3)c3ccccc23)cc1S(=O)(=O)N1CCCCC1	128%
CCN(C(=O)CSc1nnc(Cn2nnc3ccccc32)o1)c1nc(-c2ccccc2)cs1	80%
CCOc1ccccc1-c1nc(C(N)=O)c2c(n1)n(-c1ccc3c(c1)OCO3)c(=O)n2C	79%
Cc1cc(NC(=O)C(C)(C)Oc2ccc(Cl)cc2)cc(-c2nc3ncccc3o2)c1O	82%
Cc1nc2ccccn2c(=O)c1NC(=O)c1ccccc1Cl	131%
Clc1ccc(CN2CCN(c3ncnc4sc5c(c34)CCCC5)CC2)cc1Cl	107%
O=C(CCn1cnc2ccccc2c1=O)NCc1ccccc1Cl	77%
CCCN(C(=O)Cn1c(=O)oc2cc(Cl)ccc21)c1ccc(C(C)C)cc1	15% (active)
CCOC(=O)c1cc2c(=O)n3ccccc3nc2n(CCCOC)c1=NC(=O)C(C)Oc1ccccc1 (configuration not stated)	48% (active)
Cc1cc(C)cc(N(C)S(=O)(=O)c2nnc(NC(=O)COc3ccc(Cl)cc3)s2)c1	80%
CCc1ccccc1N(C)C(=O)Cn1cnc2sc(C)c(S(=O)(=O)N3CCC(C)CC3)c2c1=O	71%
COc1ccc(Cn2ccc3nc(C)c(C(=O)NCc4ccc(OC)cc4OC)cc3c2=O)cc1	25% (active)
CCOc1cc(CNc2ccc(C(=O)O)cc2)ccc1OCc1ccccc1	47% (active)
CCOC(=O)c1ccccc1Nc1cc(C)nc2nc(-c3ccco3)nn12	128%

SMILES	survival
COc1ccc(NC(=O)CCCN2C(=O)COc3ccc(C)cc32)cc1OC	119%
COc1cc(OC)c(NC(=O)C(C)n2nc(-c3ccc(C)cc3)c3c(c2=O)CCCC3)cc1Cl (configuration not stated)	39% (active)
Cc1ccc2oc(=O)c3cnn(CC(=O)N4CCN(c5ccccc5)CC4)c3c2c1	123%
COc1ccc(/C=C\c2onc(C)c2S(=O)(=O)N2CCC(C(=O)Nc3ccc(Cl)cc3)CC2)cc1	65%
Cn1cc(S(=O)(=O)c2ccccc2)c(=O)c2cc(F)c(N3CCCC3)cc21	123%
CCOC(=O)c1c(NC(=O)c2ccc(S(=O)(=O)N(C)C)cc2)sc2c1CCN(C)C2	75%
O=S(=O)(c1ccc2nsnc2c1)N1CCCCC1	66%
O=C(NCCn1cc(SCc2ccc(F)cc2)c2ccccc21)c1cccs1	50%
Cc1ccc(NC(=O)CSc2nncn2C)c(C)c1	75%
COc1ccc(Nc2ncc(C(=O)Nc3cc(C)ccc3OC)c3ccccc23)cc1	50%
O=c1oc2cc(O)ccc2cc1-c1nnc(Nc2ccccc2F)s1	59%
N#Cc1ccccc1NC(=O)C(=O)NCC(c1cccnc1)N1CCc2ccccc21 (configuration not stated)	53%
O=c1c2cnn(-c3ccc(F)cc3)c2ncn1Cc1ccc(F)cc1	106%
Cc1cc(C)c2oc(-c3ccc(C)c(NC(=O)/C=C/c4ccco4)c3)nc2c1	45% (active)
Cc1ccc(CNC(=O)CCCN2C(=O)COc3ccc(C)cc32)cc1	85%
O=C(c1ccc(F)cc1)c1cn(Cc2ccccc2F)c2cc3c(cc2c1=O)OCCO3	83%
COc1ccccc1-c1noc(-c2ccc(N3CCN(C)CC3)c([N+](=O)[O-])c2)n1	113%
Cc1ccc(N2C(=O)C(CC(=O)Nc3ccc(F)cc3)N(CCC3=CCCCC3)C2=O)cc1 (configuration not stated)	55% (active)
COc1ccc(-c2cc(C(=O)Oc3ccc(Br)cc3)c3ccccc3n2)cc1	48%
Cc1nn2c(=O)cc(COC(=O)c3cccs3)nc2s1	89%
O=C(COc1ccccc1Cl)NCC1(N2CCOCC2)CCCCC1	106%
Cc1ccc(-n2nc(C(=O)N3CCCCC3)c(=O)n(C)c2=O)cc1	52% (active)
Cc1ccccc1OCC(=O)Nc1ccc2nc(SCc3ccccc3)sc2c1	88%
